Molecules are shown by their SMILES. Calls of active or inactive are those of the source. The calls were made as follows: active = hit-call score of the fitted dose curve at least 0.9, where 1 is the maximum; inactive = score below 0.9.

Data on four compounds can be found in PubChem BioAssay (EPA / NIEHS).

Assay [1] can be described thus: APR_HepG2_CellLoss_72hr: Apredica 72-hour HepG2 Assay for Cell Loss (AID 2282915). The following applies: high-content imaging. The method, boiled down: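 HepG2 cells exposed 72 h to compound at 0.39–200 uM (10 concentrations, duplicate) in 0.5% DMSO. Fixed with 3.7% formaldehyde and Hoechst 33342-stained. Imaged at 20x; nuclear count gives cell number, fitted bidirectionally versus DMSO.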

Assay [2] is described as follows: APR_HepG2_P-H2AX_72hr: Apredica 72-hour HepG2 Assay for H2AX Phosphorylation (AID 2282916).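 Also: phospho-histone H2A.x immunostain intensity per cell marking DNA damage.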 The following applies: imaging, actives raise or lower the signal. The method in brief: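 HepG2 cells treated 72 h at 0.39–200 uM, 0.5% DMSO final, duplicates. Formaldehyde-fixed, Triton-permeabilised, immunostained for phospho-H2A.x with Hoechst; fluorescence imaged at 20x, bidirectional fit versus DMSO.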

A short description of assay [3]: APR_HepG2_MitoMembPot_72hr: Apredica 72-hour HepG2 Assay for Mitochondrial Membrane Potential (AID 2282917). The following applies: imaging, actives raise or lower the signal. The method, boiled down: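 HepG2 cells dosed 72 hr with compound at 0.39–200 uM in duplicate, 0.5% v/v DMSO final. Mitochondria stained with 250 nM MitoTracker Red CMXRos for 30 min before formaldehyde fixation, imaged by high-content fluorescence; bidirectional fit versus DMSO.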

The nature of assay [4]: APR_HepG2_MitoticArrest_72hr: Apredica 72-hour HepG2 Assay for Mitotic Arrest (AID 2282918). The settings on record: high-content imaging, actives raise or lower the signal. The method, boiled down:
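HepG2 cells treated 72 h at 0.39–200 uM, 0.5% DMSO final; formaldehyde-fixed, stained with Hoechst 33342 and phospho-histone H3 antibody, imaged by high-content fluorescence; bidirectional fit versus DMSO.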

Assay [5] in a line: APR_HepG2_MicrotubuleCSK_72hr: Apredica 72-hour HepG2 Assay for Microtubule CSK Stabilty (AID 2282919). The following applies: HepG2 microtubule cytoskeleton, high-content imaging, actives raise or lower the signal. The method, boiled down: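 HepG2 cells were exposed 72 hr to compound at 0.39–200 uM in duplicate (0.5% DMSO final), then fixed and permeabilized. Alpha-tubulin immunofluorescence was imaged by high-content microscopy, with bidirectional fitting against DMSO and taxol as positive control.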

Assay [6] in a line: APR_HepG2_P-H2AX_24hr: Apredica 24-hour HepG2 Assay for H2AX Phosphorylation (AID 2282920). The following applies: high-content imaging, actives raise or lower the signal. The method, boiled down:
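HepG2 cells dosed 24 h at 0.39–200 uM (10 points, duplicate, 0.5% DMSO final). Formaldehyde-fixed and permeabilized, then immunostained for phospho-H2A.x with Hoechst. Fluorescence quantified by high-content imaging, fitted bidirectionally versus DMSO.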

Assay [7] in a line: APR_HepG2_StressKinase_72hr: Apredica 72-hour HepG2 Assay for Stress Kinase (AID 2282921). The following applies: HepG2 stress kinase (phospho-c-Jun) imaging, actives raise or lower the signal. The method in brief:
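HepG2 cells treated 72 hr with 0.39–200 uM compound, 0.5% v/v DMSO, duplicate wells. After formaldehyde fixation and Triton permeabilization, stained with anti-phospho-c-Jun (1:500) and Cy3 secondary, imaged at 20x. Fitted in both directions against DMSO.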

The nature of assay [8]: APR_HepG2_StressKinase_24hr: Apredica 24-hour HepG2 Assay for Stress Kinase (AID 2282922). The settings on record: HepG2 stress kinase (phospho-c-Jun) imaging, actives raise or lower the signal. The method in brief: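 HepG2 cells exposed 24 h to 0.39–200 uM compound in duplicate (0.5% v/v DMSO final). Cells fixed in 3.7% formaldehyde, permeabilized and immunostained for phospho-c-Jun; read by high-content fluorescence imaging, fitted bidirectionally against DMSO.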

Assay [9] is described as follows: APR_HepG2_p53Act_72hr: Apredica 72-hour HepG2 Assay for p53 Activation (AID 2282923).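 Also: average cellular p53 protein immunofluorescence intensity in HepG2 cells.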 The settings on record: high-content imaging, actives raise or lower the signal. The method in brief:
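HepG2 cells exposed 72 h to 0.39–200 uM in 0.5% DMSO, duplicates. Fixed, permeabilized cells immunostained for p53 (Cy5) with Hoechst; imaged at 20x, fluorescence analyzed bidirectionally against DMSO.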

Assay [10] is described as follows: APR_HepG2_MitoMass_72hr: Apredica 72-hour HepG2 Assay for Mitochondrial Mass (AID 2282924).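 Also: MitoTracker Red CMXRos stain intensity per cell imaged as mitochondrial mass.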 The settings on record: high-content imaging, actives raise or lower the signal. The method in brief:
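HepG2 cells dosed 72 hr at 0.39–200 uM (0.5% DMSO), in duplicate. MitoTracker Red CMXRos 250 nM loaded 30 min before formaldehyde fixation; high-content fluorescence imaging, bidirectional fit versus DMSO.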

A short description of assay [11]: APR_HepG2_NuclearSize_72hr: Apredica 72-hour HepG2 Assay for Nuclear Size (AID 2282925). The settings on record: high-content imaging, actives raise or lower the signal. The method, boiled down:
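HepG2 cells dosed 72 h at 0.39–200 uM (10 concentrations, duplicate) in 0.5% v/v DMSO final. Fixed, Hoechst 33342-stained nuclei imaged; nuclear diameter measured by automated image analysis. Bidirectional fit versus DMSO.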

Assay [12] in a line: ATG_CRE_CIS: Attagene CIS-FACTORIAL HepG2 Assay for human cAMP Responsive Element (CRE) binding protein 3 (AID 2282926). The settings on record: HepG2 CRE cis-reporter, Attagene multiplexed mRNA; actives raise or lower the signal. The method, boiled down:
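HepG2 cells transiently transfected with cis-element-driven multiple reporter transcription units; CRE reporter mRNA measured 24 h after dosing by RT-PCR, 6-FAM labelling, HpaI digestion and capillary electrophoresis. Bidirectional fit versus DMSO baseline.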

Assay [13] concerns the target CCAAT/enhancer-binding protein beta (Homo sapiens) (UniProt P17676). The experiment in a line: ATG_C_EBP_CIS: Attagene CIS-FACTORIAL HepG2 Assay for human CCAAT/Enhancer Binding Protein (C/EBP) beta (AID 2282927). The following applies: HepG2 Attagene cis-factorial transcription factor reporter; actives raise or lower the signal. The method, boiled down: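 Transiently transfected HepG2 (MRTU library, endogenous TF-driven promoters); 24 h dosing; total RNA → oligo(dT) RT → PCR → 6-FAM primer extension → HpaI digest → CE; fit bidirectionally vs DMSO.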

A short description of assay [14]: ATG_DR4_LXR_CIS: Attagene CIS-FACTORIAL HepG2 Assay for human Liver X Receptor (LXR), DR4 submotif (AID 2282929). The following applies: HepG2 Attagene DR4 cis-reporter, mRNA transcription; actives raise or lower the signal. The method, boiled down: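 HepG2 cells were transiently transfected with multiple cis-regulated reporter units and dosed for 24 hours. The DR4 reporter mRNA was quantified by RT-PCR, 6-FAM labelling and capillary electrophoresis. Bidirectional fits used DMSO as baseline.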

Assay [15] addresses Aryl hydrocarbon receptor (Homo sapiens) (UniProt P35869). As to the kind of experiment: ATG_Ahr_CIS: Attagene CIS-FACTORIAL HepG2 Assay for human Aryl Hydrocarbon Receptor (Ahr) (AID 2282930). The following applies: HepG2 AhR cis-factorial reporter transcription; actives raise or lower the signal. The method, boiled down:
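Read-out: reporter mRNA quantified by RT-PCR with fluorescent primer extension and capillary electrophoresis. Human HepG2 liver cells carried transfected cis-promoter reporter units and were exposed to chemical for 24 h; gain or loss fitted relative to DMSO.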

Assay [16] is described as follows: ATG_AP_1_CIS: Attagene CIS-FACTORIAL HepG2 Assay for human Activator Protein 1 (AP-1) (AID 2282931). The settings on record: HepG2 Attagene cis-factorial AP-1 reporter mRNA; actives raise or lower the signal. The method, boiled down: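 HepG2 cells transiently transfected with cis-element-driven reporter transcription units, dosed for 24 hours. Reporter mRNA measured by RT-PCR, 6-FAM labelling, HpaI digestion and capillary electrophoresis. Bidirectional fitting against DMSO baseline.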

The nature of assay [17]: ATG_BRE_CIS: Attagene CIS-FACTORIAL HepG2 Assay for human Bone Morphogenetic Protein (BMP) Response Element (BRE) (AID 2282933). The following applies: HepG2 BMP response element reporter, Attagene transcription factor profiling; actives raise or lower the signal. The method, boiled down: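 Read-out: reporter mRNA induction quantified by RT-PCR and capillary electrophoresis after 24 h chemical exposure of transfected HepG2 cells. Endogenous factor activity on the BMP response element; gain or loss fitted against DMSO baseline.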

Assay [18] is described as follows: ATG_AP_2_CIS: Attagene CIS-FACTORIAL HepG2 Assay for human Activator Protein 2 (AP-2) (AID 2282932). The settings on record: HepG2 AP-2 cis-reporter, Attagene transcription factor profiling; actives raise or lower the signal. The method in brief:
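HepG2 cells transiently transfected with cis-element reporter units and exposed for 24 h. Reporter mRNA measured by RT-PCR, FAM labelling, HpaI digestion and capillary electrophoresis. Changes in either direction fitted relative to DMSO.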

For assay [19], the target named is Retinoic acid receptor alpha (Homo sapiens) (UniProt P10276). As to the kind of experiment: ATG_DR5_RAR_CIS: Attagene CIS-FACTORIAL HepG2 Assay for human Retinoic Acid Receptor Alpha (RARE), DR5 submotif (AID 2282934). The following applies: HepG2 Attagene cis-factorial RARE DR5 reporter, mRNA; actives raise or lower the signal. The method, boiled down:
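Read-out: DR5-driven reporter transcript measured by RT-PCR, 6-FAM primer extension, HpaI digest and capillary electrophoresis. Human HepG2 liver cells carry transiently transfected cis-element reporter constructs; dosing lasts 24 h. Gain or loss of signal fitted against DMSO baseline.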

Chain of Aryl hydrocarbon receptor (Homo sapiens) (P35869 whole entry, looked up): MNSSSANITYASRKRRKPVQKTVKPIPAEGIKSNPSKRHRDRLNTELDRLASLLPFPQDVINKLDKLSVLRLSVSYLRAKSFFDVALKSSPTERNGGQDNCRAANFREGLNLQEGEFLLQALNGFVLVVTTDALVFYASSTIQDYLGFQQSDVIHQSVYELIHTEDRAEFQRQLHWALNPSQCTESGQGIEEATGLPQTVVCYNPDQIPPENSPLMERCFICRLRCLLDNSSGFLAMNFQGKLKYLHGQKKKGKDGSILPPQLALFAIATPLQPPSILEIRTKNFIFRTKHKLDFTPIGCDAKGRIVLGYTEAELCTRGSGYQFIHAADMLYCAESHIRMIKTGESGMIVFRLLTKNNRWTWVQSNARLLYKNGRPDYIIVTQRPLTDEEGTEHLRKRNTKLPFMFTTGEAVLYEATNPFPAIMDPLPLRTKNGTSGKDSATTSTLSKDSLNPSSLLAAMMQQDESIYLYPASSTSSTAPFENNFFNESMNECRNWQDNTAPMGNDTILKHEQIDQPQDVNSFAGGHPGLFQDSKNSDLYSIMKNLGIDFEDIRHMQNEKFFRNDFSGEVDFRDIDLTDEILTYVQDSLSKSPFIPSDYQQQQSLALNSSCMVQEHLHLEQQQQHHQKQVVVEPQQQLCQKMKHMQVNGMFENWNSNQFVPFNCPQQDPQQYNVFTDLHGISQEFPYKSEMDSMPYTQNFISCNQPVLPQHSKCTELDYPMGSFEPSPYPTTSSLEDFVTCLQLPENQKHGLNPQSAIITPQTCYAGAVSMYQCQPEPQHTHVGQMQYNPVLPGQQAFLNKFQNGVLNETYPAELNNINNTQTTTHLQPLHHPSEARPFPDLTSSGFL
Chain of CCAAT/enhancer-binding protein beta (Homo sapiens) (P17676 whole entry, looked up): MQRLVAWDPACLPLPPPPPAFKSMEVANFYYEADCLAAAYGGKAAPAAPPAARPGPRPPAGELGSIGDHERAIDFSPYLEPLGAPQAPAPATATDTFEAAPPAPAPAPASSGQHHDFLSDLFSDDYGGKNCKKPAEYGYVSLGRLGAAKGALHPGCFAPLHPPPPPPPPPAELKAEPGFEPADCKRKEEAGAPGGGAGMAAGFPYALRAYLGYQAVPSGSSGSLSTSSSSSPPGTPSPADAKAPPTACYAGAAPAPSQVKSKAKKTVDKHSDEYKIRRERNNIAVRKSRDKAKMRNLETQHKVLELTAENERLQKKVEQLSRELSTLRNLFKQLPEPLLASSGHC
Chain of Retinoic acid receptor alpha (Homo sapiens) (P10276 whole entry, looked up): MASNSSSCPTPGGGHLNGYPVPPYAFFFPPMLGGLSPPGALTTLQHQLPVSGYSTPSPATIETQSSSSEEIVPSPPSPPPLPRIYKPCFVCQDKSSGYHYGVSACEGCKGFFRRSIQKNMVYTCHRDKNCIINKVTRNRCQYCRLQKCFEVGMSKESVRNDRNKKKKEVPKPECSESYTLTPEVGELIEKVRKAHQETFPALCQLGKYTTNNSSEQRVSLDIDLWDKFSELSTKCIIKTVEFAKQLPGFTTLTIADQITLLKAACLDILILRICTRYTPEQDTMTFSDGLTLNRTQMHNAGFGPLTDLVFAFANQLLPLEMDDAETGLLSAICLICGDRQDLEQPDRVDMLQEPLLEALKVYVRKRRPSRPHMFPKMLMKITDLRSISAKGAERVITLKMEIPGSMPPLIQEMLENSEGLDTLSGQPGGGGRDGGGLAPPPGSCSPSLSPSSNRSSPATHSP

Turning to `C[Si]1(C)O[Si](C)(C)O[Si](C)(C)O[Si](C)(C)O1`, the compound was called inactive in assay [1], in [2], in assay [3], in assay [4], in assay [5] and in [6]. Besides, the result in [7], in assay [8], in [9], in assay [10], in assay [11] and in assay [12] was inactive. Besides, the outcome in [13], in [15], in [16] and in assay [17] was inactive. In [14], the AC50 is 49.6 µM (active).
For `Nc1ccc2c(c1)C(=O)c1ccccc1C2=O`, the AC50 in assay [1] was 11.5 µM (active); in assay [2], 16.2 µM (active); in assay [4], 10.2 µM (active); in assay [6] it was 21.2 µM (active); in [9] it was 19.3 µM (active). The compound was classed as inactive in assay [3], in assay [5], in [7], in assay [8], in [10] and in assay [11]. For the same compound, the outcome in assay [12], in assay [13], in [14], in assay [15], in assay [16] and in assay [18] was inactive. The call in [17] and in assay [19] was inactive.
On to `Cc1nc(-c2ccc3c(c2)CCN(CCC2CCC(NC(=O)/C=C/c4ccc(F)cc4)CC2)CC3)no1` (centres undefined), for which the compound was classed as inactive in [1], in assay [3], in assay [5], in [6], in assay [8] and in [10]. Further, the compound was called inactive in [12], in [13], in [14], in assay [15], in assay [16] and in assay [18]. In addition, the call in [17] was inactive. In addition, the AC50 in [2] is 25.2 µM (active); in assay [4], 24.2 µM (active); in assay [7], 16.2 µM (active); in [9], 23.8 µM (active).
In the case of `CCOC(=O)C(C)(C)Oc1ccc(Cl)cc1`, the result in assay [1], in assay [2], in assay [3], in assay [4], in [5] and in assay [6] was inactive. The compound was classed as inactive in assay [7], in [8], in assay [9], in assay [10], in [12] and in assay [13]. Besides, the result in assay [14], in assay [15], in assay [16] and in assay [17] was inactive.
